Data taken from PubChem BioAssay (EPA / NIEHS).
Active and inactive are the calls of the source. The calls were made as follows: active = hit-call score of the fitted dose curve at least 0.9, where 1 is the maximum; inactive = score below 0.9.

What was measured:
[1] = BSK_CASM3C_SRB: Viability Assessment in the BioMAP Diversity Plus: CASM3C Assay (AID 2283050); settings: primary human coronary artery smooth muscle cells
[2] = read-out: Thrombomodulin, THBD (gene 7056); experiment: BSK_CASM3C_Thrombomodulin: BioMAP Diversity Plus: CASM3C Assay for Thrombomodulin Biomarker Activity (AID 2283051); settings: primary human coronary artery smooth muscle cells; actives raise or lower the signal;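 also: thrombomodulin protein level measured by ELISA 24 h after dosing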
[3] = read-out: Tissue Factor, F3 (gene 2152); experiment: BSK_CASM3C_TissueFactor: BioMAP Diversity Plus: CASM3C Assay for Tissue Factor Biomarker Activity (AID 2283052); settings: primary human coronary artery smooth muscle cells; actives raise or lower the signal;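 also: cell surface tissue factor protein level read by ELISA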
[4] = read-out: Interferon-gamma inducible Protein 10 (IP10), CXCL10 (gene 3627); experiment: BSK_hDFCGF_IP10: BioMAP Diversity Plus: hDFCGF Assay for Interferon-gamma inducible Protein 10 (IP10) Biomarker Activity (AID 2283053); settings: primary human foreskin fibroblasts; actives raise or lower the signal
Method in brief: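 IP-10 levels, quantified by ELISA, are taken from human foreskin fibroblast cultures 24 h after chemical treatment, with DMSO serving as negative control and baseline for bidirectional analysis.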

[5] = read-out: Urokinase-type plasminogen activator receptor (uPAR), PLAUR (gene 5329); experiment: BSK_CASM3C_uPAR: BioMAP Diversity Plus: CASM3C Assay for Urokinase-type plasminogen activator receptor (uPAR) Biomarker Activity (AID 2283054); settings: primary human coronary artery smooth muscle cells; actives raise or lower the signal;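 also: cell-surface uPAR protein level quantified by ELISA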
[6] = read-out: Vascular cell adhesion molecule 1 (VCAM1), VCAM1 (gene 7412); experiment: BSK_CASM3C_VCAM1: BioMAP Diversity Plus: CASM3C Assay for Vascular cell adhesion molecule 1 (VCAM1) Biomarker Activity (AID 2283055); settings: primary human coronary artery smooth muscle cells; actives raise or lower the signal;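 also: VCAM-1 protein level quantified by ELISA on the cells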
[7] = read-out: Collagen III, COL3A1 (gene 1281); experiment: BSK_hDFCGF_CollagenIII: BioMAP Diversity Plus: hDFCGF Assay for Collagen III Biomarker Activity (AID 2283056); settings: primary human foreskin fibroblasts; actives raise or lower the signal
Method in brief: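 Cells: human foreskin fibroblasts, primary. Dosing followed by 24 h incubation, then ELISA for collagen III. Both increases and decreases scored relative to DMSO.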

[8] = read-out: Epidermal growth factor receptor (EGFR), EGFR (gene 1956); experiment: BSK_hDFCGF_EGFR: BioMAP Diversity Plus: hDFCGF Assay for Epidermal growth factor receptor (EGFR) Biomarker Activity (AID 2283057); settings: primary human foreskin fibroblasts; actives raise or lower the signal
Method in brief: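 Measured by ELISA: EGFR levels on primary human foreskin fibroblasts 24 h after chemical treatment, analysed relative to DMSO with bidirectional fitting.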

[9] = read-out: Interleukin-8 (IL8), CXCL8 (gene 3576); experiment: BSK_hDFCGF_IL8: BioMAP Diversity Plus: hDFCGF Assay for Interleukin-8 (IL8) Biomarker Activity (AID 2283058); settings: primary human foreskin fibroblasts; actives raise or lower the signal
Method in brief: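 IL-8 levels from compound-treated primary human fibroblasts were read by ELISA at 24 h, with DMSO serving as baseline for bidirectional fitting.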

[10] = BSK_hDFCGF_Proliferation: Cell Proliferation Assessment in the BioMAP Diversity Plus: hDFCGF Assay (AID 2283059); settings: primary human foreskin fibroblasts;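 also: curves fitted for both rise and fall of signal versus DMSO baseline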
Method in brief: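 This proliferation readout used SRB total-protein staining of human foreskin fibroblasts […], normalized to DMSO with bidirectional curve fitting.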

[11] = read-out: Macrophage colony-stimulating factor (MCSF), CSF1 (gene 1435); experiment: BSK_hDFCGF_MCSF: BioMAP Diversity Plus: hDFCGF Assay for Macrophage colony-stimulating factor (MCSF) Biomarker Activity (AID 2283060); settings: primary human foreskin fibroblasts; actives raise or lower the signal
Method in brief: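 M-CSF levels, determined by ELISA, are taken at 24 h after dosing human skin fibroblasts. Responses in either direction are fitted with DMSO serving as the baseline.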

[12] = BSK_hDFCGF_SRB: Viability Assessment in the BioMAP Diversity Plus: hDFCGF Assay (AID 2283061); settings: primary human foreskin fibroblasts;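 also: cells exposed to compound for 24 h before the read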
Method in brief: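 Cells were dosed with test chemical, cultured 24 h, fixed with 10% TCA, then stained with 0.1% SRB and read at 560 nm. The fibroblasts were human foreskin primary cells, and DMSO served as baseline.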

[13] = read-out: TIMP metallopeptidase inhibitor 1 (TIMP1), TIMP1 (gene 7076); experiment: BSK_hDFCGF_TIMP1: BioMAP Diversity Plus: hDFCGF Assay for TIMP metallopeptidase inhibitor 1 (TIMP1) Biomarker Activity (AID 2283062); settings: primary human foreskin fibroblasts; actives raise or lower the signal
Method in brief: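 Fibroblasts from human foreskin are treated with test chemical and harvested at 24 h. TIMP-1 is quantified by ELISA, and gain or loss of signal is scored against DMSO.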

[14] = read-out: Monokine induced gamma interferon (MIG), CXCL9 (gene 4283); experiment: BSK_hDFCGF_MIG: BioMAP Diversity Plus: hDFCGF Assay for Monokine induced gamma interferon (MIG) Biomarker Activity (AID 2283063); settings: primary human foreskin fibroblasts; actives raise or lower the signal
Method in brief: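 MIG signal, determined by ELISA, reflects 24 h chemical exposure of human skin primary fibroblasts. DMSO serves as negative control and baseline.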

[15] = read-out: Matrix Metallopeptidase 1 (MMP1), MMP1 (gene 4312); experiment: BSK_hDFCGF_MMP1: BioMAP Diversity Plus: hDFCGF Assay for Matrix Metallopeptidase 1 (MMP1) Biomarker Activity (AID 2283064); settings: primary human foreskin fibroblasts; actives raise or lower the signal
Method in brief: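 Primary human foreskin fibroblasts in the hDFCGF system were dosed with test chemical, and MMP1 was measured by ELISA 24 h later. Values come from bidirectional curve fitting against the DMSO baseline.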

[16] = read-out: Vascular cell adhesion molecule 1 (VCAM1), VCAM1 (gene 7412); experiment: BSK_hDFCGF_VCAM1: BioMAP Diversity Plus: hDFCGF Assay for Vascular cell adhesion molecule 1 (VCAM1) Biomarker Activity (AID 2283065); settings: primary human foreskin fibroblasts; actives raise or lower the signal;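 as to AC50: VCAM-1 protein level quantified by ELISA after 24 h chemical exposure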
Method in brief: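 Cells are dosed, cultured for 24 h, then VCAM-1 is quantified by ELISA; signal increases and decreases are both fitted relative to DMSO.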

[17] = read-out: Plasminogen activator inhibitor-1 (PAI1), SERPINE1 (gene 5054); experiment: BSK_hDFCGF_PAI1: BioMAP Diversity Plus: hDFCGF Assay for Plasminogen activator inhibitor-1 (PAI1) Biomarker Activity (AID 2283066); settings: primary human foreskin fibroblasts; actives raise or lower the signal
Method in brief: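 PAI-1 levels, determined by ELISA, served as the endpoint in human foreskin fibroblast cultures exposed to compound for 24 h, with DMSO as baseline.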

[18] = read-out: Interferon-gamma inducible Protein 10 (IP10), CXCL10 (gene 3627); experiment: BSK_KF3CT_IP10: BioMAP Diversity Plus: KF3CT Assay for Interferon-gamma inducible Protein 10 (IP10) Biomarker Activity (AID 2283068); settings: primary human keratinocytes with fibroblasts; actives raise or lower the signal
Method in brief: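 Signal is secreted/surface IP-10 by ELISA in a human primary skin co-culture of keratinocytes and foreskin fibroblasts, taken 24 h post-dosing; DMSO served as negative control.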

[19] = BSK_KF3CT_SRB: Viability Assessment in the BioMAP Diversity Plus: KF3CT Assay (AID 2283069); settings: primary human keratinocytes with fibroblasts;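 also: total protein by sulforhodamine B staining as a cytotoxicity measure; fitted for both signal gain and loss against DMSO baseline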
Method in brief: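 Human primary keratinocyte plus foreskin fibroblast co-culture exposed to chemicals for 24 h. Total protein measured by 0.1% sulforhodamine B staining after 10% TCA fixation, read at 560 nm; bidirectional fitting versus DMSO baseline.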

[20] = read-out: Intercellular Adhesion Molecule 1 (ICAM1), ICAM1 (gene 3383); experiment: BSK_KF3CT_ICAM1: BioMAP Diversity Plus: KF3CT Assay for Intercellular Adhesion Molecule 1 (ICAM1) Biomarker Activity (AID 2283067); settings: primary human keratinocytes with fibroblasts; actives raise or lower the signal
Method in brief: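 Dose the keratinocyte/fibroblast co-culture, wait 24 h, measure ICAM-1 by ELISA, then fit increases or decreases against DMSO. Cytotoxicity is checked in parallel cultures by SRB total-protein staining.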

Measured: AC50

C=C(C)C(=O)OCC(F)(F)C(F)(F)C(F)(F)F
not listed: [20]
inactive: all other assays above

FC(F)(F)C(F)(F)C(F)(F)C(F)(F)C(F)(F)C(F)(F)C(F)(F)C(F)(F)F
not listed: [20]
inactive: all other assays above

O=C(O)C(F)(F)C(F)(F)C(F)F
not listed: [20]
inactive: all other assays above

C=C(C)C(=O)OCCC(F)(F)C(F)(F)C(F)(F)C(F)(F)C(F)(C(F)(F)F)C(F)(F)F
not listed: [7]
inactive: all other assays above

CCN(CC)c1ccc2c(C)cc(=O)oc2c1
active: [10] 24 µM | [16] 30.5 µM
not listed: [7] | [20]
inactive: all other assays above

CS(C)(=O)=O
not listed: [7] | [20]
inactive: all other assays above

CCCCCCCCCCCCCCCC[N+](C)(C)Cc1ccccc1
active: [1] 5.23 µM | [3] 7.36 µM | [4] 2.56 µM | [5] 7.8 µM | [6] 4.2 µM | [9] 3.86 µM | [10] 0.59 µM | [11] 1.97 µM | [12] 5.13 µM | [13] 1.71 µM | [14] 3.62 µM | [15] 4.17 µM | [16] 1.91 µM | [17] 1.52 µM | [18] 3.64 µM | [19] 5.1 µM
inactive: [2] | [8]

OCC(F)(F)C(F)(F)C(F)(F)C(F)(F)C(F)(F)C(F)F
not listed: [20]
inactive: all other assays above

CO[Si](OC)(c1ccccc1)c1ccccc1
active: [1] 31.1 µM | [3] 30.7 µM | [5] 29.5 µM | [6] 35.7 µM | [10] 28.1 µM | [11] 32.5 µM | [12] 36 µM | [19] 32.6 µM
not listed: [7]
inactive: all other assays above
